Results on 40 compounds are retold here after PubChem BioAssay (EPA / NIEHS).

Each structure is given as a SMILES string. Active and inactive are the calls of the source. How the source made its calls: active means hit-call score of the fitted dose curve at least 0.9, where 1 is the maximum; inactive means score below 0.9.

Transcription factor E2F1 (Homo sapiens), sequence (Q01094 whole entry, looked up): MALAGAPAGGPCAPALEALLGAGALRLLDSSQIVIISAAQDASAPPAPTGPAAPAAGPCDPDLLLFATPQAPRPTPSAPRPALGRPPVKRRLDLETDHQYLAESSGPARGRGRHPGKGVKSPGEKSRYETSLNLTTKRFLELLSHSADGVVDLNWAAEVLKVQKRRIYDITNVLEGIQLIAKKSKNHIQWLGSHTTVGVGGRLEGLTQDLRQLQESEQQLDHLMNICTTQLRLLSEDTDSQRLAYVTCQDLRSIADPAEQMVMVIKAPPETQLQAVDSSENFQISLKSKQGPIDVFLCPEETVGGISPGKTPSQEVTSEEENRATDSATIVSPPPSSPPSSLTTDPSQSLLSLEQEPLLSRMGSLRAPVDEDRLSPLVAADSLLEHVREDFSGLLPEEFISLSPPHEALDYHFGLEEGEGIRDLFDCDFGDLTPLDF

The assay addresses Transcription factor E2F1 (Homo sapiens) (UniProt Q01094). The experiment in a line: ATG_E2F_CIS: Attagene CIS-FACTORIAL HepG2 Assay for human E2F Transcription Factor 1 (AID 2282935). Conditions: HepG2 Attagene cis-reporter, E2F reporter RNA transcripts; actives raise or lower the signal. How it is done:
ATG_CIS is a cell-based, multiplexed-readout assay that uses HepG2, a human liver cell line, with measurements taken at 24 hours after chemical dosing in a 24-well plate.ATG_E2F_CIS is one of 52 assay component(s) measured or calculated from the ATG_CIS assay. It is designed to make measurements of mRNA induction, a form of inducible reporter, as detected with fluorescence intensity signals by Reverse transcription polymerase chain reaction (RT-PCR) and Capillary electrophoresis technology.Data from the assay component ATG_E2F_CIS was analyzed into 1 assay endpoint. This assay endpoint, ATG_E2F_CIS, was analyzed with bidirectional fitting relative to DMSO as the negative control and baseline of activity. Using a type of inducible reporter, measures of mRNA for gain or loss-of-signal activity can be used to understand the reporter gene at the transcription factor-level as they relate to the gene E2F1. Furthermore, this assay endpoint can be referred to as a primary readout, because this assay has produced multiple assay endpoints where this one serves a reporter gene function. To generalize the intended target to other relatable targets, this assay endpoint is annotated to the dna binding intended target family, where the subfamily is E2F transcription factor.
Human liver HepG2 cells are transiently transfected with multiple reporter transcription units (MRTUs) in 6-well plates using FuGene 6 reagent (Roche; 3 ml FuGene/1 mg DNA). The MRTU constructs are regulated by a cis-regulating element (promoter). […] A major difference between the CIS and TRANS system is that in CIS activities of endogenous TFs are measured, whereas the TRANS assay evaluates changes in activities of exogenous, chimeric NR-Gal4 proteins. […] At the end of 24 hour incubation, total RNA was isolated using TriZol reagent (Invitrogen). The isolated RNA is then reverse-transcribed using oligo(dT) primer and Mo-MLV reverse transcriptase (Invitrogen) with DNAse I (Ambion) treatment for 30 min. The one-tenth of the produced cDNA was amplified by PCR using Taq DNA polymerase (Invitrogen) and two reporter sequence-specific primers. The PCR products were fluorescently labeled by primer extension with 6-arboxyfluorescein (6-FAM) 5'-labeled reporter sequence-specific primer (2 min at 95 C, 20 s at 68 C and 10 min at 72 C) and these products were digested with 5U of HpaI (New England Biolabs) for 2h at 37 C. The fragments were purified using Qiaquick PCR columns (Qiagen), analyzed on an ABI 3130xL genetic analyzer (Applied Biosystems) with peak positions identified by using a set of X-rhodamine (ROX)-labeled MapMarker1000 molecular weight standards (BioVentures). The raw capillary electrophoresis data was processed using Attagraph software (Attagene).
Consider `CNC(C)=O`, for which the compound was called inactive. Still for that read-out and setting: to `C=CCc1cc(S(=O)(=O)c2ccc(O)c(CC=C)c2)ccc1O` belongs “inactive”; to `c1ccc2c(c1)-c1cccc3c1c-2cc1ccccc13`, “inactive”. Take `CC[C@H](C)C(=O)O[C@H]1C[C@H](O)C=C2C=C[C@H](C)[C@H](CC[C@@H](O)C[C@@H](O)CC(=O)O)[C@H]21`: the outcome was inactive.

On to `Cc1ncc([C@@H](CCCCCCc2ccc3c(n2)NCCC3)CC(=O)O)cn1`, for which the outcome was inactive. In the case of `FC(F)(F)COC(OCC(F)(F)F)OCC(F)(F)F`, the compound was classed as inactive. As for `CCOc1ccc2[nH]cc(C(=O)NCc3ccccc3)c(=O)c2n1`, the result was inactive.

With `OC(CCl)CCl`, the outcome was inactive. On the same count and under the same terms, the value for `C[C@]12C=CC(=O)C=C1CC[C@H]1[C@@H]3C[C@@H](O)[C@](O)(C(=O)CO)[C@@]3(C)C[C@H](O)[C@@]12F` was “inactive”.

In the case of `C=CN1CCCC1=O`, the outcome was inactive. Take `CCCC(CCC)C(=O)O`: the compound was called inactive.

`NCC(F)(F)C(F)(F)C(F)(F)C(F)(F)F`: the compound was called inactive.

With `Cc1ccc(S(=O)(=O)NC(=O)NN2CCCCCC2)cc1`, the result was inactive. Still for that read-out and setting: the value for `Cn1c(=O)c2[nH]cnc2n(C)c1=O` was “inactive”; that for `CCCCC(CC)C(=O)OCCOCCOCCOC(=O)C(CC)CCCC` (stereo not given) was “inactive”; that for `CCCCCOC(C)=O` was “inactive”. A word on the AC50: it is the concentration at which the activity in the assay is half-maximal. Consider `CCCCCCCCCCCCCCO`, for which the AC50 was 158 µM (active). `OC(O)(C(F)C(O)(O)C(F)(F)F)C(F)(F)F`: the call was inactive. Still for that read-out and setting: the value for `OCCNCCO` was “inactive”. For `O=S(=O)(O)CCC(F)(F)C(F)(F)C(F)(F)C(F)(F)C(F)(F)C(F)(F)F`, the compound was classed as inactive. The same measure, in the same setting: the value for `OCc1ccccc1` was “inactive”. Still for that read-out and setting: the value for `CC(C)C(=O)Nc1ccc([N+](=O)[O-])c(C(F)(F)F)c1` was “inactive”; that for `FC(F)=C(F)C(F)(F)C(F)(F)C(F)(F)C(F)(F)C(F)(F)C(F)(F)F` was “inactive”; that for `O=C(NO)C1(NS(=O)(=O)c2ccc(Oc3ccc(F)cc3)cc2)CCOCC1` was “inactive”.

Consider `COc1cc(C(C)C)c2c(c1)S(=O)(=O)N(COc1cc(=O)n3cccc(OCCN4CCCCC4)c3n1)C2=O`, for which the outcome was inactive. Regarding `OCc1c[nH]c2ccccc12`, the compound was classed as inactive. Take `COc1cc2c(c(OC)c1OC)-c1ccc(OC)c(=O)cc1[C@@H](NC(C)=O)CC2`: the outcome was inactive. The same measure, in the same setting: to `c1ccc2cc3ccccc3cc2c1` belongs “inactive”; to `O=C(Cl)C(F)(F)C(F)(F)C(F)(F)C(=O)Cl`, “inactive”. The same measure, in the same setting: the value for `CCCOc1ccc(S(=O)(=O)N2CCN(CC)CC2)cc1-c1nc2c(CC)n(Cc3ccccn3)nc2c(=O)[nH]1` was “inactive”; that for `Cn1cc[nH]c1=S` was “inactive”. Same read-out and setting: the value for `O=c1[nH]cnc2c1ncn2[C@H]1CC[C@@H](CO)O1` was “inactive”; that for `OCCC(F)(F)C(F)(F)C(F)(F)C(F)(F)F` was “inactive”; that for `O=C(O)c1ccc2c(c1)nc(C(=O)NC1CCN(C3CC3)CC1)n2Cc1cc(-c2ccc(Cl)s2)on1` was “inactive”.

Turning to `OCCOCCOCCO`, the outcome was inactive. Turning to `NC(=O)N(O)[C@@H]1COc2cc(OCc3ccccc3)ccc21`, the outcome was inactive.

Take `O=C(O)[C@H](O)[C@@H](O)C(=O)O`: the compound was classed as inactive. The same measure, in the same setting: to `CC1(C)C(=O)N(Cl)C(=O)N1Cl` belongs “inactive”. On the same count and under the same terms, to `CC(C)c1nnc2ccc(-c3ocnc3-c3cc(F)ccc3F)cn12` belongs “inactive”; to `Cc1cccc(O)c1C`, “inactive”.
